Results with a measured potency or affinity are listed apart. Results filed as inconclusive are left out. Unmarked numbers belong to inactive results. Activity calls are given as the source filed them. No rule for the calls is given here.
Assay: OVCAR-3 cell viability loss – plate reader, dry powder samples, PAX8 inhibitor project, dose response (AID 743044)
Conditions: NIH:OVCAR-3 ovarian cancer cell viability; max activity: at 35 µM, hits give low values unless noted; series mostly up to 50 µM

| SMILES | max activity | outcome |
| --- | --- | --- |
| C[C@@H]1CN([C@@H](C)CO)C(=O)c2cc(N(C)C)ccc2O[C@@H](C)CCCCO[C@H]1CN(C)S(=O)(=O)c1ccc(F)cc1 | 16.1% [at 0.26 µM, hits give low values] | – |
| COc1ccc2c3c([nH]c2c1)[C@@H](CO)N(C(=O)Nc1cccc(F)c1)CC31CCN(S(=O)(=O)c2cccc(C)c2)CC1 | -9.13% [at 8 µM, hits give low values] | – |
| O=C(CN1C(=O)c2ccccc2S1(=O)=O)c1ccc(Cl)cc1Cl | – | inactive |
| C[C@H]1CCCCO[C@H](CN(C)C(=O)Nc2ccc(C(F)(F)F)cc2)[C@@H](C)CN([C@@H](C)CO)C(=O)c2cc(NS(=O)(=O)c3cccs3)ccc2O1 | -51.4% | – |
| C[C@H]1CCCCO[C@H](CN(C)Cc2ccc(C(F)(F)F)cc2)[C@@H](C)CN([C@@H](C)CO)C(=O)c2cc(NC(=O)Nc3ccc(F)cc3)ccc2O1 | -16.7% | – |

Reference: PubChem BioAssay
